Source: ChEMBL document CHEMBL1961873, “Compounds: GSK PKIS; Assays: Nanosyn kinase panel” (2012)

Columns and labels:
[1] = biological target: Tyrosine-protein kinase SYK (Homo sapiens) (UniProt P43405); conditions: at 1 µM
[2] = biological target: T1, Tyrosine-protein kinase Tec (Homo sapiens) (UniProt P42680); conditions: at 0.1 µM
T1 sequence (whole entry): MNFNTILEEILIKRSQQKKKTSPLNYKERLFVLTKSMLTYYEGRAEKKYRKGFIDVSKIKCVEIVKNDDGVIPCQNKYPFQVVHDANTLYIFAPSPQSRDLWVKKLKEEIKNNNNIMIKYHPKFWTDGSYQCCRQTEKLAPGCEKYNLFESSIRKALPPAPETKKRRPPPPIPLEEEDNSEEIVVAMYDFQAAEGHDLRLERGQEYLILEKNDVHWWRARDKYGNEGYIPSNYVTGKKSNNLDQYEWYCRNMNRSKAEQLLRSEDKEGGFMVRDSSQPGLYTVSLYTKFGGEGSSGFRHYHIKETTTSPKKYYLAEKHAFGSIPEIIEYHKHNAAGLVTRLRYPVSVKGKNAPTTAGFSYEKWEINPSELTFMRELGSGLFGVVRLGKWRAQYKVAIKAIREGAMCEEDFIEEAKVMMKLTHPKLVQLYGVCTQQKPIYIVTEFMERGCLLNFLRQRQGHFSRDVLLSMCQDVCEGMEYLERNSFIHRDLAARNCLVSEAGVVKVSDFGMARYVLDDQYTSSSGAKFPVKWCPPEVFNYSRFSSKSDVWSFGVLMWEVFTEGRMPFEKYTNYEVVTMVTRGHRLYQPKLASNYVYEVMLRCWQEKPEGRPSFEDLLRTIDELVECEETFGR

[3] = biological target: T1, Tyrosine-protein kinase Tec (Homo sapiens); conditions: at 1 µM
[4] = biological target: Angiopoietin-1 receptor (Homo sapiens) (UniProt Q02763); conditions: at 0.1 µM
[5] = biological target: Angiopoietin-1 receptor (Homo sapiens) (UniProt Q02763); conditions: at 1 µM
[6] = biological target: T2, Non-receptor tyrosine-protein kinase TNK1 (Homo sapiens) (UniProt Q13470); conditions: at 0.1 µM
T2 sequence (whole entry): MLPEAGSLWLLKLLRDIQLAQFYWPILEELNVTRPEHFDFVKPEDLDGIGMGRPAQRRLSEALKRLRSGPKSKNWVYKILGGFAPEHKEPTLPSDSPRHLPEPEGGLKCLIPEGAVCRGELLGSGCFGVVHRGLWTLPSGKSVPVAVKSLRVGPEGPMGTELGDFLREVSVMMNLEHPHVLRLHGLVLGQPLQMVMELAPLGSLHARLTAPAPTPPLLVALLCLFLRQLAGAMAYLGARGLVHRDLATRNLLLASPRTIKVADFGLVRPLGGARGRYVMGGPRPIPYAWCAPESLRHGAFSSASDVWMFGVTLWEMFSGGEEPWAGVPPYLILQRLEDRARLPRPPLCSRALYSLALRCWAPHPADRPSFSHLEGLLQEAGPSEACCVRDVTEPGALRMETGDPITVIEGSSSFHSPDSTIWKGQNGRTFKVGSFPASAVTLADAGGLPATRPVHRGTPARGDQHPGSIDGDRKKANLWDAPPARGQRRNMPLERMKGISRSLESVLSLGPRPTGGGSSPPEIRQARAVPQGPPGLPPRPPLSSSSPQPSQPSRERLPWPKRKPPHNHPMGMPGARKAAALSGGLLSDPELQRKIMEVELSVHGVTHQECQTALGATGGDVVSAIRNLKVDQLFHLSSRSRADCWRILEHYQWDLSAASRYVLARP

[7] = biological target: T2, Non-receptor tyrosine-protein kinase TNK1 (Homo sapiens); conditions: at 1 µM
[8] = biological target: Activated CDC42 kinase 1 (Homo sapiens) (UniProt Q07912); conditions: at 0.1 µM
Activated CDC42 kinase 1 (Homo sapiens), sequence (Q07912 whole entry, looked up): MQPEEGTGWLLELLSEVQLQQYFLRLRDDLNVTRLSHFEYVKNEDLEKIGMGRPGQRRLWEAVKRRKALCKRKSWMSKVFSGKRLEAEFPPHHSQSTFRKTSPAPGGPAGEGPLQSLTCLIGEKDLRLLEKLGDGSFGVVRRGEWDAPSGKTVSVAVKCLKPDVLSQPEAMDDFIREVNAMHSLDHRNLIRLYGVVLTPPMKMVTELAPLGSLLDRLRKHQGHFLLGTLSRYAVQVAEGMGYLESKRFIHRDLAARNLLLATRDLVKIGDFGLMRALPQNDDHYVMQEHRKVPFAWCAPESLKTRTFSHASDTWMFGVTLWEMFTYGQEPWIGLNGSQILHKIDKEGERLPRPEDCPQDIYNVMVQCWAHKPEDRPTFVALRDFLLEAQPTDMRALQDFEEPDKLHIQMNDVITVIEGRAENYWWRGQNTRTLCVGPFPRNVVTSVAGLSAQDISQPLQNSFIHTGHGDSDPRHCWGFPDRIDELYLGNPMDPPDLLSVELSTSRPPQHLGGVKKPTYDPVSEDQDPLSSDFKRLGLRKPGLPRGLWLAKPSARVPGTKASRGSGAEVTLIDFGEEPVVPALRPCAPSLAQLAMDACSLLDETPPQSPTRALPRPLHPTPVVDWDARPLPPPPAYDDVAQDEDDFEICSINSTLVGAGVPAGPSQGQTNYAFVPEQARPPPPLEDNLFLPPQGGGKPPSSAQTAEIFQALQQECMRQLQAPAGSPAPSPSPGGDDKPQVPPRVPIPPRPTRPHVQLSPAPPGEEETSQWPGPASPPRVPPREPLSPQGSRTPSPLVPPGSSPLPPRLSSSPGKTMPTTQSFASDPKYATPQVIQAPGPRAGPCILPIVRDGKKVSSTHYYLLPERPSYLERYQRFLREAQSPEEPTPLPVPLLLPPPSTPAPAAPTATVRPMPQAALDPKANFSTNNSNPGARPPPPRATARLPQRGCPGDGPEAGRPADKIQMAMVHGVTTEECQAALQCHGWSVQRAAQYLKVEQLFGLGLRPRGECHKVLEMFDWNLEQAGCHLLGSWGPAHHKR

[9] = biological target: Activated CDC42 kinase 1 (Homo sapiens) (UniProt Q07912); conditions: at 1 µM
[10] = biological target: High affinity nerve growth factor receptor (Homo sapiens) (UniProt P04629); conditions: at 0.1 µM
High affinity nerve growth factor receptor (Homo sapiens), sequence (P04629 33-796 limits assumed): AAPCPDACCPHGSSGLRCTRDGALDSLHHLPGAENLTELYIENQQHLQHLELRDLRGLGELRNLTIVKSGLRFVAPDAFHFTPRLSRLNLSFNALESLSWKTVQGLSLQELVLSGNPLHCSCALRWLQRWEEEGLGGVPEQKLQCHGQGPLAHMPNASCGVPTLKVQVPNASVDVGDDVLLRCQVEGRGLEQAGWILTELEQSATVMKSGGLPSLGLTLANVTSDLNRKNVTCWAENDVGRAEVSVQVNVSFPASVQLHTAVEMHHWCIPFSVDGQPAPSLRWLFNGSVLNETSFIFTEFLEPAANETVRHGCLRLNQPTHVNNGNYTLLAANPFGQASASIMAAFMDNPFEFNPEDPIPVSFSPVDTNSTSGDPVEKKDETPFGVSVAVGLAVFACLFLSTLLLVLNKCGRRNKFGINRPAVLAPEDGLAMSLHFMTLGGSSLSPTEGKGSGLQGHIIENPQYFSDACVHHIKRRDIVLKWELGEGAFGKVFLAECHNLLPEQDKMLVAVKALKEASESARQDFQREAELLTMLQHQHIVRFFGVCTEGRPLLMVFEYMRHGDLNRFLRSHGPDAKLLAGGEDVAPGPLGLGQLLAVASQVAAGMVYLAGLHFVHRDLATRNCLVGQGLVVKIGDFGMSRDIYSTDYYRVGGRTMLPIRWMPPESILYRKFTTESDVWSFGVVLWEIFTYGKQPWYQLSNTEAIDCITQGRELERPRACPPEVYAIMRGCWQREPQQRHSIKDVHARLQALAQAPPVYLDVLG

[11] = biological target: High affinity nerve growth factor receptor (Homo sapiens) (UniProt P04629); conditions: at 1 µM
[12] = biological target: BDNF/NT-3 growth factors receptor (Homo sapiens) (UniProt Q16620); conditions: at 0.1 µM
BDNF/NT-3 growth factors receptor (Homo sapiens), sequence (Q16620 32-822 limits assumed): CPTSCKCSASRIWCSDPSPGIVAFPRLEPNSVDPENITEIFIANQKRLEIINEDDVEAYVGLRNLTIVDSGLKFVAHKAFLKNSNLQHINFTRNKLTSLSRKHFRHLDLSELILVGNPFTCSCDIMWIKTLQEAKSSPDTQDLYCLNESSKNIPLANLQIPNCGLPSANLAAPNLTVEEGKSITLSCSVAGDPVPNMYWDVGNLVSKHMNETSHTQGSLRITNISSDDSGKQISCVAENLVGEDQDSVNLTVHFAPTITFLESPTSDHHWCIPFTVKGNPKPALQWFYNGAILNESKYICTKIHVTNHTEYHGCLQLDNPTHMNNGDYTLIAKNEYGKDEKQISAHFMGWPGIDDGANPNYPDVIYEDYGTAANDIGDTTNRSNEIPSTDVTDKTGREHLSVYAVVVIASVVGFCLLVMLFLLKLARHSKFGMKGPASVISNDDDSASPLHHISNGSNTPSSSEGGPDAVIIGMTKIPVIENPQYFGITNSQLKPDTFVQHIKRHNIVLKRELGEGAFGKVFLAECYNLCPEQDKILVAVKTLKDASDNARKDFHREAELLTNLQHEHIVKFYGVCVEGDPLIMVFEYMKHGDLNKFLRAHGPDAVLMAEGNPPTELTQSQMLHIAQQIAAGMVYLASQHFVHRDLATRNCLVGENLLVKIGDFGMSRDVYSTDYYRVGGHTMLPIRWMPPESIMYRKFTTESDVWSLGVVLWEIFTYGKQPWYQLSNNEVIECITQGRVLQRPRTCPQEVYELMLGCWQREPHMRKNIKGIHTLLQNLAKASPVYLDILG

[13] = biological target: BDNF/NT-3 growth factors receptor (Homo sapiens) (UniProt Q16620); conditions: at 1 µM
[14] = biological target: NT-3 growth factor receptor (Homo sapiens) (UniProt Q16288); conditions: at 0.1 µM
NT-3 growth factor receptor (Homo sapiens), sequence (Q16288 32-839 limits assumed): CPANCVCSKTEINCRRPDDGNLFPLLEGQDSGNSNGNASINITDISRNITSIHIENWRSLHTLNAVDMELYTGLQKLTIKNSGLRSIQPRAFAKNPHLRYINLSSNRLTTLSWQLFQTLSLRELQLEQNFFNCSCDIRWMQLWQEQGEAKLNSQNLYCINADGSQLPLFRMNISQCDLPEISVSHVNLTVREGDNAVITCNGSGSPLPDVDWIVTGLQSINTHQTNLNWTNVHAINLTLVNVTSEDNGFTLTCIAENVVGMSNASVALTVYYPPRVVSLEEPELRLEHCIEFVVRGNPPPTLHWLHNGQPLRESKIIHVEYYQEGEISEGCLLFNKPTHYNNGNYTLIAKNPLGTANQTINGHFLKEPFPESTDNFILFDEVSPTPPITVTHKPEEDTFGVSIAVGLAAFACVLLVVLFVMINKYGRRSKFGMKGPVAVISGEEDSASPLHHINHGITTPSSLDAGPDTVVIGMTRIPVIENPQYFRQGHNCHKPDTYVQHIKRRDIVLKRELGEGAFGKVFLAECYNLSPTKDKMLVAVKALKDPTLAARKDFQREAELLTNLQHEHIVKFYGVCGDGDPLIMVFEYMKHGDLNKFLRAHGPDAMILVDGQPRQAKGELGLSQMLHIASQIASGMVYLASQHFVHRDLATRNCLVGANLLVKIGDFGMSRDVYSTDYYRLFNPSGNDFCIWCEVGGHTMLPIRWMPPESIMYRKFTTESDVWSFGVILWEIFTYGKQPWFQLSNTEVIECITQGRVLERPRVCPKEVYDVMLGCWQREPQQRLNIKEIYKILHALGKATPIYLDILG

[15] = biological target: NT-3 growth factor receptor (Homo sapiens) (UniProt Q16288); conditions: at 1 µM
[16] = biological target: T3, Tyrosine-protein kinase TXK (Homo sapiens) (UniProt P42681); conditions: at 0.1 µM
T3 sequence (whole entry): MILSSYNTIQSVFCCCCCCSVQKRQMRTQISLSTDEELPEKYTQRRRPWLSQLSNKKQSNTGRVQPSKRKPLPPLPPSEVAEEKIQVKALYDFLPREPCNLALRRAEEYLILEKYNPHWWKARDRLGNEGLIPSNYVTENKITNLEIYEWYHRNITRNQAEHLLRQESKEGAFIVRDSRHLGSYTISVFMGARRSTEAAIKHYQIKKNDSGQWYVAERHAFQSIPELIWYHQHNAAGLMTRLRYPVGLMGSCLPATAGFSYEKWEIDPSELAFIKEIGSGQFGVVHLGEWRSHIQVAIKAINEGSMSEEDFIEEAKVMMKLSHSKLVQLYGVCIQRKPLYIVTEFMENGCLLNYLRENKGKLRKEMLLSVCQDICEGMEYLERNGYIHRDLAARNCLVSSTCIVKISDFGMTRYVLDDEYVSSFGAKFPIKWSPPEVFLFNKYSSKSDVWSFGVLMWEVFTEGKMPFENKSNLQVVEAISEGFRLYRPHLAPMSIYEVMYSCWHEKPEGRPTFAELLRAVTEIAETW

[17] = biological target: T3, Tyrosine-protein kinase TXK (Homo sapiens); conditions: at 1 µM
[18] = biological target: Non-receptor tyrosine-protein kinase TYK2 (Homo sapiens) (UniProt P29597); conditions: at 0.1 µM;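 also: each value is a mean of the inhibition readings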
Non-receptor tyrosine-protein kinase TYK2 (Homo sapiens), sequence (P29597 whole entry): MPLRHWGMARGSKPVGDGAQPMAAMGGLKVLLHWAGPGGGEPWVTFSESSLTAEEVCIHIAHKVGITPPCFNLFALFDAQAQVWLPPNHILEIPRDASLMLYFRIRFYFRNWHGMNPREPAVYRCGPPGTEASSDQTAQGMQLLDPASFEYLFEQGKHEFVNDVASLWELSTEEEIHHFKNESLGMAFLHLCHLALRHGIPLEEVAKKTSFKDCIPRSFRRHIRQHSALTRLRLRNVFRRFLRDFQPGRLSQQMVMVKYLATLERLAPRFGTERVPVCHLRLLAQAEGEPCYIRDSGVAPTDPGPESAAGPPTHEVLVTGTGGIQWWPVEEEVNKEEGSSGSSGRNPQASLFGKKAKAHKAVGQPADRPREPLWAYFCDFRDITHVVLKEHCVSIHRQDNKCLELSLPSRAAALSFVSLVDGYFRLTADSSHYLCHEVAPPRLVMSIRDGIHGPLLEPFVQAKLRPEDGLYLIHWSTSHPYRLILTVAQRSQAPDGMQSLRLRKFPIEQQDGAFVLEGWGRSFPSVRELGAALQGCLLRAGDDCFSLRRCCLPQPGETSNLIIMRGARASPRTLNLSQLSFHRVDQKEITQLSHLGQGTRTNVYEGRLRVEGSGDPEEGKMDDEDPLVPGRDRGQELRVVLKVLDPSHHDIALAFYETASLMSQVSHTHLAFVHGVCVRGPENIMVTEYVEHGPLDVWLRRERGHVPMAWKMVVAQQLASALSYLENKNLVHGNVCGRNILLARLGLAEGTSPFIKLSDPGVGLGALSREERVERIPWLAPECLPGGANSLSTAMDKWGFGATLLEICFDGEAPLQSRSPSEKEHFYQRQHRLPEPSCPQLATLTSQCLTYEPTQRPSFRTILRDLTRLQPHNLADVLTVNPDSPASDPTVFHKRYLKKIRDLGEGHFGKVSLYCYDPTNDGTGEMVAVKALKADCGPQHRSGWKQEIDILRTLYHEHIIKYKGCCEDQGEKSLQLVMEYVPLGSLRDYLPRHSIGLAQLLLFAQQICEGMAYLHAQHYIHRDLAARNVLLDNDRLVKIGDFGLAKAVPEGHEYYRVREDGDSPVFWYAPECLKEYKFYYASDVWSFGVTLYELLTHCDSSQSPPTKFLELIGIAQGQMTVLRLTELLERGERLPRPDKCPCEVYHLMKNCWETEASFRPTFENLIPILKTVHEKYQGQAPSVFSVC

[19] = biological target: T4, Dual specificity protein kinase TTK (Homo sapiens) (UniProt P33981); conditions: at 1 µM;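 also: reported figures are mean TTK inhibition at 1 µM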
T4 sequence (whole entry): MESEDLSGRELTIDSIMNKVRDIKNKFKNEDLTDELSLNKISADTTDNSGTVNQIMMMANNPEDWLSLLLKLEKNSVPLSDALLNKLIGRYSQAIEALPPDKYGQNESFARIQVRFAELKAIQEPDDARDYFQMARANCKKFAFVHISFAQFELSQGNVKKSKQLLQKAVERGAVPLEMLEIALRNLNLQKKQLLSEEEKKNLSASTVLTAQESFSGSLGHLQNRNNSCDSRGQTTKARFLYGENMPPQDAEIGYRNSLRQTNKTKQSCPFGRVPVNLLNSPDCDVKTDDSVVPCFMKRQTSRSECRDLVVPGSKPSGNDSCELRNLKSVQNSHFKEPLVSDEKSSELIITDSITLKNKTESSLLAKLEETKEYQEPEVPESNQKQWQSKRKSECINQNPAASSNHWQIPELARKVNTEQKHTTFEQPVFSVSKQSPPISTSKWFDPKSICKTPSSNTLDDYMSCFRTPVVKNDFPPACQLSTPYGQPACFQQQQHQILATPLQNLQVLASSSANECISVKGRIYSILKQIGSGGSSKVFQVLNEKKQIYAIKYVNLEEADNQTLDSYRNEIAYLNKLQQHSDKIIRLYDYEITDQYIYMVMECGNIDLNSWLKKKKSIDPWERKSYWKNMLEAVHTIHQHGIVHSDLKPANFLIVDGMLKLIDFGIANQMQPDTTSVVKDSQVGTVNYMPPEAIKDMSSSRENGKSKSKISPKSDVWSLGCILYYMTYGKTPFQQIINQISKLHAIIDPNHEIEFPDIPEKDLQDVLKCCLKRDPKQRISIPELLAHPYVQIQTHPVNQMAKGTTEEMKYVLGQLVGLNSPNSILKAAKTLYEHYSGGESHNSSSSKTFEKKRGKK

[20] = biological target: T5, Aurora kinase A (Homo sapiens) (UniProt O14965); conditions: at 0.1 µM;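 also: each reported value is a mean percent inhibition of Aurora-A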
T5 sequence (whole entry): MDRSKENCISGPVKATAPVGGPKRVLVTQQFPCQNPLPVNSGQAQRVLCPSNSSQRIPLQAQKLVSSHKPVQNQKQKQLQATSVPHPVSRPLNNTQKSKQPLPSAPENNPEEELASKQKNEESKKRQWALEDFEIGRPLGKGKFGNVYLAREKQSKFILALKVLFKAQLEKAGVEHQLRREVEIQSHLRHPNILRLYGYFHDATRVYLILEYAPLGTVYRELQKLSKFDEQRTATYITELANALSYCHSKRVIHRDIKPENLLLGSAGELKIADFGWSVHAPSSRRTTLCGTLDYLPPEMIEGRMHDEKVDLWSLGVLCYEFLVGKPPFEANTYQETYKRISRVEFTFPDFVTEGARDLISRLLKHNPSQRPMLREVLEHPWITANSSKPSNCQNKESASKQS

NS(=O)(=O)c1ccc(NC=C2C(=O)Nc3ccc4ncsc4c32)cc1
inhibition [1]: 3.68% | inhibition [2]: 5.73% | inhibition [3]: 22.4% | inhibition [4]: 1.88% | inhibition [5]: 19.6% | inhibition [6]: 15.6% | inhibition [7]: 53.1% | inhibition [8]: 1.41% | inhibition [9]: 9.93% | inhibition [10]: 15.9% | inhibition [11]: 68.8% | inhibition [12]: 31.8% | inhibition [13]: 80.2% | inhibition [14]: 35.6% | inhibition [15]: 84.6% | inhibition [16]: 4.55% | inhibition [17]: 17.2% | inhibition [18]: 11% | inhibition [19]: 75.5% | inhibition [20]: 34.6%

c1ccc(Nc2ncc(-c3ccccc3)o2)cc1
inhibition [1]: 3.14% | inhibition [2]: 4.25% | inhibition [3]: 8.61% | inhibition [4]: 3.52% | inhibition [5]: 3.99% | inhibition [6]: 5.05% | inhibition [7]: 9.74% | inhibition [8]: 1.38% | inhibition [9]: 0.93% | inhibition [10]: 0.26% | inhibition [11]: 6.98% | inhibition [12]: 2.68% | inhibition [13]: 9.78% | inhibition [14]: 4.23% | inhibition [15]: 8.89% | inhibition [16]: 2.01% | inhibition [17]: 6.4% | inhibition [18]: -2.68% | inhibition [19]: 16.1% | inhibition [20]: 2.24%

CN1CCN(C(=O)c2ccc(NC(=O)Nc3ccc(N(C)c4ccnc(Nc5ccc(CS(C)(=O)=O)cc5)n4)cc3)cc2)CC1
inhibition [1]: -2.49% | inhibition [2]: 10.1% | inhibition [3]: 37.1% | inhibition [4]: 33.2% | inhibition [5]: 67.1% | inhibition [6]: 46.2% | inhibition [8]: 8.52% | inhibition [9]: 61% | inhibition [10]: 7.78% | inhibition [11]: 51% | inhibition [12]: 5.61% | inhibition [13]: 31.5% | inhibition [14]: 9.24% | inhibition [15]: 36.9% | inhibition [16]: 33.8% | inhibition [17]: 70.1% | inhibition [18]: -4.74% | inhibition [19]: 8.24% | inhibition [20]: 84.3%

COc1cccc(-n2ncc3c(N/N=C/c4ccc(C)cc4)ncnc32)c1
inhibition [1]: 0.76% | inhibition [2]: 6.46% | inhibition [3]: 5.78% | inhibition [4]: 4.38% | inhibition [5]: 5.1% | inhibition [6]: 4.86% | inhibition [7]: 9.73% | inhibition [8]: 0.47% | inhibition [9]: 5.39% | inhibition [10]: 9.62% | inhibition [11]: 5.28% | inhibition [12]: 3.97% | inhibition [13]: 5.08% | inhibition [14]: 3.96% | inhibition [15]: 2.64% | inhibition [16]: 7.7% | inhibition [17]: 7.5% | inhibition [18]: -1.37% | inhibition [19]: 19.1% | inhibition [20]: 3.98%

Cc1ccc(C(=O)NC2CC2)cc1-c1ccc2[nH]ncc2c1
inhibition [1]: -0.05% | inhibition [2]: -3.67% | inhibition [3]: -3.15% | inhibition [4]: 0.34% | inhibition [5]: 3.3% | inhibition [6]: -1.01% | inhibition [7]: 4.02% | inhibition [8]: -0.76% | inhibition [9]: 2.48% | inhibition [10]: 1.88% | inhibition [11]: -1.16% | inhibition [12]: -1.91% | inhibition [13]: -0.53% | inhibition [14]: -1.71% | inhibition [15]: 0.33% | inhibition [16]: -2.22% | inhibition [17]: 0.71% | inhibition [18]: 0.52% | inhibition [19]: -6.13% | inhibition [20]: -3.2%

Cc1cc(O)cc(C)c1/C=C/c1cncc(C(=O)N(C)C)c1
inhibition [1]: 2.96% | inhibition [2]: 3.84% | inhibition [3]: 5.03% | inhibition [4]: 5.65% | inhibition [5]: 10.7% | inhibition [7]: 1.79% | inhibition [8]: 1.45% | inhibition [9]: 2.24% | inhibition [10]: 2.88% | inhibition [11]: 2.43% | inhibition [12]: 1.59% | inhibition [13]: 0.08% | inhibition [14]: 2.73% | inhibition [15]: 1.59% | inhibition [16]: 2.92% | inhibition [17]: 3.74% | inhibition [18]: -1.5% | inhibition [19]: 4.52% | inhibition [20]: 2.58%
